Test results taken from PubChem BioAssay (NCATS).
Inconclusive results are not listed. Where a call stands in place of a potency, no number is given. A number with no mark means an inactive call. Activity calls are given as the source filed them. The call rests on the fitted dose curve; in most records, active means well fitted curve in the direction sought with a large enough effect; inconclusive means small, poorly fitted or top-dose-only effect, or another doubt; inactive means no such curve, though single readings can be large; an effect the other way counts as inactive or inconclusive.

Columns and labels:
[1] = molecular target: Rap guanine nucleotide exchange factor 3 (Homo sapiens) (UniProt O95398); assay: Confirmatory qHTS for antagonist of cAMP-regulated guanine nucleotide exchange factor 3 (EPAC1) (AID 1645880); further: nearly all actives have a fitted effect of over 55% in size; further: potency means the concentration at half of the fitted maximal effect
Rap guanine nucleotide exchange factor 3 (Homo sapiens), sequence (O95398 whole entry, looked up): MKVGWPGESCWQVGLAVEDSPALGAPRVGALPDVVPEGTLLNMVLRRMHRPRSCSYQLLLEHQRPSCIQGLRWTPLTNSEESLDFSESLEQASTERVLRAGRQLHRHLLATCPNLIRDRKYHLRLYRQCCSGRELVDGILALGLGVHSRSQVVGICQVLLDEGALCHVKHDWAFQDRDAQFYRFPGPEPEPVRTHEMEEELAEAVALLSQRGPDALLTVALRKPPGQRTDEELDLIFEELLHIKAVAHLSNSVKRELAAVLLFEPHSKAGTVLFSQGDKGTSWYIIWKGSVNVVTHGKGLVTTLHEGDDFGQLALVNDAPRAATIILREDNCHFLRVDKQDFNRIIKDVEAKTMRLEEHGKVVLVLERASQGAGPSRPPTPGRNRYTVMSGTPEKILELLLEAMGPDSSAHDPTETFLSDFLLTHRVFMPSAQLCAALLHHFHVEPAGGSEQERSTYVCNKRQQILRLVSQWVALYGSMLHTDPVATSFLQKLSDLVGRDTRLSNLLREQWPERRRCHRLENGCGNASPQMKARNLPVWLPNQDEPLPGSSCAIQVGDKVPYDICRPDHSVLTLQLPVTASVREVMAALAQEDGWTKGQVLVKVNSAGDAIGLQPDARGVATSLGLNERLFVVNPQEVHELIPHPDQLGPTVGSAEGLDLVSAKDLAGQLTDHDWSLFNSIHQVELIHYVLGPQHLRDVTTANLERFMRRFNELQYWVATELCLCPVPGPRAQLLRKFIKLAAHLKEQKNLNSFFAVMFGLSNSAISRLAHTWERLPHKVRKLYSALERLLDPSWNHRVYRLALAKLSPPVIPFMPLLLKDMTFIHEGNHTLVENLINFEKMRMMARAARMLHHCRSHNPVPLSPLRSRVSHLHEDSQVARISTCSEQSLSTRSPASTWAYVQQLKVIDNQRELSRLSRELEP
Procedure, shortened: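 Released BODIPY-GDP fluoresces less than Rap1-bound BODIPY-GDP; the signal is followed at 480/540 nm at 5-min intervals over 30 min, after 5 min at room temperature. Reactions contain 100 nM EPAC1, 250 nM RAP1B-BODIPY-GDP and 50 uM GDP; results are normalized to ATA and DMSO.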

[2] = molecular target: Rap guanine nucleotide exchange factor 3 (Homo sapiens) (UniProt O95398); assay: Confirmatory qHTS for agonist of cAMP-regulated guanine nucleotide exchange factor 3 (EPAC1) (AID 1645881); further: nearly all actives have a fitted effect of over 75% in size; further: potency means the concentration at half of the fitted maximal effect;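 on activation: EPAC1 catalysed release of BODIPY-GDP from Rap1B seen as fluorescence loss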
[3] = molecular target: Rap guanine nucleotide exchange factor 4 (Homo sapiens) (UniProt Q8WZA2); assay: Confirmatory qHTS for agonist of cAMP-regulated guanine nucleotide exchange factor 4 (EPAC2) (AID 1645884);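 further: nucleotide exchange releases bodipy-GDP from Rap1 and this lowers its fluorescence; nearly all actives have a fitted effect of over 65% in size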; further: potency means the concentration at half of the fitted maximal effect
Rap guanine nucleotide exchange factor 4 (Homo sapiens), sequence (Q8WZA2 whole entry, looked up): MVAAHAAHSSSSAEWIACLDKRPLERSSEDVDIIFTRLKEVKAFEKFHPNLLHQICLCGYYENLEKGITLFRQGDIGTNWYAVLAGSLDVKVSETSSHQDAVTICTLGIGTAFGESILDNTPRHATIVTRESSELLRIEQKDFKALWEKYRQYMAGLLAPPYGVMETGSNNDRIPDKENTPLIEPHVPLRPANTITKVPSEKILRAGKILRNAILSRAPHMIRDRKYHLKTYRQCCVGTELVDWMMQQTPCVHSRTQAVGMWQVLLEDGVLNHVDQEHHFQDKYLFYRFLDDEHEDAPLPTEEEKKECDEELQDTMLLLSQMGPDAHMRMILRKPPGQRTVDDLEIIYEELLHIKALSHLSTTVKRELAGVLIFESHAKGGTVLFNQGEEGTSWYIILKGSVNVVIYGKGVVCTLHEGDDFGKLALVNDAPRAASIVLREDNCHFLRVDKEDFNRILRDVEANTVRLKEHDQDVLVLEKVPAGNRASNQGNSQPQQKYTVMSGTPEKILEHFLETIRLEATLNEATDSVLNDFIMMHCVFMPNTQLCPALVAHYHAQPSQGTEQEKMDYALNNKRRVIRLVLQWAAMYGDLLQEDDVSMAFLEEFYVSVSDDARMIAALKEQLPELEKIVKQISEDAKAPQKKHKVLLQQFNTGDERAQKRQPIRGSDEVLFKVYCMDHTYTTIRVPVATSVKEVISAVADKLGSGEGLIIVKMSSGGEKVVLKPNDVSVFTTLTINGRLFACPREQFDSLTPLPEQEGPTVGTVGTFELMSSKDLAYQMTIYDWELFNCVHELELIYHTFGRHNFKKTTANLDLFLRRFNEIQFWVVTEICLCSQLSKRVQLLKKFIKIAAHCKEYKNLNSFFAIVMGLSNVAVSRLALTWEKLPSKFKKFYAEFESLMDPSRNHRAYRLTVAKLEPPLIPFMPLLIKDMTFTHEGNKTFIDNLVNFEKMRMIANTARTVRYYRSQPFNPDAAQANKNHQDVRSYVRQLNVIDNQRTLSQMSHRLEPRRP

[4] = molecular target: Rap guanine nucleotide exchange factor 4 (Homo sapiens) (UniProt Q8WZA2); assay: Confirmatory qHTS for antagonist of cAMP-regulated guanine nucleotide exchange factor 4 (EPAC2) (AID 1645885); further: nearly all actives have a fitted effect of over 25% in size; further: potency means the concentration at half of the fitted maximal effect
[5] = molecular target: Rap guanine nucleotide exchange factor 3 (Homo sapiens) (UniProt O95398); assay: Counterscreen qHTS for antagonist of cAMP-regulated guanine nucleotide exchange factor 3 (EPAC1) (AID 1645888)
Procedure, shortened: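 Rap1B–BODIPY-GDP (250 nM) with 50 uM GDP; compounds pin-transferred to 9.74 nM–152 uM final (activator) or from 7.32 nM upwards (inhibitor). Fluorescence Ex/Em 480/540 nm read at 5 and 30 min, then after adding cAMP or buffer, at room temperature.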

Row | Structure (SMILES) | Potency [1] | Potency [2] | Potency [3] | Potency [4] | Potency [5] | activation [3] | activity change, negative = inhibition [5] | outcome [4]
1 | CCOc1ncccc1C(=O)Nc1ccc(C)c(S(=O)(=O)N2CCCCCC2)c1 | inactive | inactive | inactive | inactive | inactive |  |  | 
2 | COc1cc(C=NNc2ccc(S(=O)(=O)Nc3ccccc3C(=O)O)cc2[N+](=O)[O-])ccc1O | 20 µM (active) | inactive |  | inactive |  | -6.92% [at 17.1 µM, percent relative to cAMP agonist control] | -11.1% [at 30.8 µM] | 
3 | COc1ccccc1Nc1nc(N)nc(CN2CCC(C)CC2)n1 | inactive | inactive | inactive | inactive | inactive |  |  | 
4 | Cc1ccc(Cl)c2c1N[C@@H](c1ccc(C(=O)O)cc1)[C@H]1CC=C[C@@H]21 | 84.9 µM (active) | inactive | inactive | inactive | inactive |  |  | 
5 | CC1(c2ccccc2)CC(C)(C)N2C(=O)Cc3cccc1c32 (stereo not given) | inactive | inactive | inactive | 33.8 µM (active) | inactive |  |  | 
6 | CCc1ccccc1Oc1nc(NC(C)C)nc2ccsc12 | inactive | inactive |  | inactive |  | 7.29% [at 17.1 µM, percent relative to cAMP agonist control] | -29.4% [at 30.8 µM] | 
7 | Cc1cscc1-c1ccc(C(=O)Nc2c(C)cccc2C)o1 | inactive | inactive |  | inactive |  | 7.37% [at 17.1 µM, percent relative to cAMP agonist control] | -5.01% [at 30.8 µM] | 
8 | Oc1ccc(Br)cc1C=Nc1cccn2cc(-c3ccccc3)nc12 | 84.9 µM (active) | inactive | inactive | 75.7 µM (active) | inactive |  |  | 
9 | CCc1noc(C)c1C(=O)N1CCCSC1=Nc1ccccc1C(C)C | inactive | inactive | inactive | inactive | inactive |  |  | 
10 | CN(c1ncnc2onc(-c3cccc(Cl)c3)c12)C1CCCCC1 | inactive | inactive | inactive |  | inactive |  |  | inactive [at 12.7 µM]
11 | O=C(O)c1ccc(S(=O)(=O)/N=C2\C=C(Nc3ccccc3F)C(=O)c3ccccc32)cc1 | 30.1 µM (active) | inactive | inactive | inactive | inactive |  |  | 
12 | O=C(O)C(c1ccccc1)N1C(=O)/C(=C\c2ccc(O)c(O)c2)SC1=S (stereo not given) | 6.75 µM (active) | inactive | inactive | 21.3 µM (active) | inactive |  |  | 
13 | COc1ccc(C(=O)Nc2ccc(-c3cc4ccccc4oc3=O)c(C)c2)cc1OC | inactive | inactive | inactive | inactive | inactive |  |  | 
14 | COc1ccc(C(=O)NCc2ccc3c(c2)CCN3C(=O)c2ccc(C)cc2)cc1 | inactive | inactive | inactive | inactive | inactive |  |  | 
15 | Cc1ccc2nc3sc(C(=O)N4CCCc5ccccc54)c(N)c3cc2c1 | inactive | inactive |  | inactive |  | 4.98% [at 17.1 µM, percent relative to cAMP agonist control] | -0.0356% [at 30.8 µM] | 
16 | O=c1c(Cl)c(Cl)cnn1Cc1nnc(-c2ccccc2Br)o1 | 42.6 µM (active) | inactive | inactive | inactive | inactive |  |  | 
17 | COc1cccc(NC(=O)CCNC(=O)Cn2ccc3ccccc3c2=O)c1 | inactive | inactive | inactive | inactive | inactive |  |  | 
18 | Cc1cc(Nc2cccc(C(F)(F)F)c2)nc2ccc(NC(=O)c3ccc(N(C)C)cc3)cc12 | inactive | inactive | inactive | inactive | inactive |  |  | 
19 | CCOC(=O)CSc1nc(C)c2cc(C)c(C)cc2n1 | inactive | inactive | inactive | inactive | inactive |  |  | 

Row | Structure (SMILES) | Potency [1] | Potency [2] | Potency [3] | Potency [4] | Potency [5] | activation [3] | activity change, negative = inhibition [5] | outcome [4]
20 | Clc1cccc(Cl)c1C1Nc2cccc3cccc(c23)N1 | inactive | inactive | inactive | inactive | inactive |  |  | 
21 | O=C1CC(c2ccccc2)=C(c2ccccc2)C1 | inactive | inactive |  | inactive |  | -2.19% [at 17.1 µM, percent relative to cAMP agonist control] | 8.98% [at 30.8 µM] | 
22 | O=C1NC(=Nc2ccccc2Cl)S/C1=C\c1cc([N+](=O)[O-])ccc1O | 53.6 µM (active) | inactive | inactive | 26.9 µM (active) | inactive |  |  | 
23 | C(=C\c1ccccc1)/CN1CCN(C(c2cc3ccccc3o2)c2nnnn2C2CCCC2)CC1 (stereo not given) | inactive | inactive |  | inactive |  | 0% [at 17.1 µM, percent relative to cAMP agonist control] | 19.5% [at 30.8 µM] | 
24 | Cc1ccc(C(=O)Nc2ccccc2Oc2ccccc2)o1 | inactive | inactive |  | inactive |  | 4.96% [at 17.1 µM, percent relative to cAMP agonist control] | 1.6% [at 30.8 µM] | 
25 | CCc1ccc(S(=O)(=O)/N=C2\C=C(NS(=O)(=O)c3ccccc3)C(=O)c3ccccc32)cc1 | 19 µM (active) | inactive | inactive | inactive | inactive |  |  | 
26 | CCOc1ccc(C(=O)Nc2ccc3c(c2)N(C(C)=O)CCC3)cc1OCC | inactive | inactive | inactive | inactive | inactive |  |  | 
27 | CC(C)CN(C(=O)CC1OC(=O)c2ccccc21)c1c(N)n(Cc2ccccc2)c(=O)[nH]c1=O (stereo not given) | inactive | inactive | inactive | inactive | inactive |  |  | 
28 | Cc1ccc(S(=O)(=O)Nc2cccc(C(=O)NCC(c3ccco3)N3CCCCC3)c2)cc1F (stereo not given) | inactive | inactive | inactive | inactive | inactive |  |  | 
29 | CCCc1cc(C(=O)Nc2ccccc2C(=O)OC)no1 | inactive | inactive | inactive | inactive | inactive |  |  | 
30 | NC(=O)c1cc2ccc(O)cc2oc1=NCc1ccccc1 | inactive | 112 µM (active) | 112 µM (active) | inactive | inactive |  |  | 
31 | N#Cc1c(NC(=O)c2ccccc2)sc2c1CCCCC2 | inactive | inactive |  | inactive |  | 10.4% [at 17.1 µM, percent relative to cAMP agonist control] | 2.87% [at 30.8 µM] | 
32 | Oc1ccc(C2=Nn3c(nnc3-c3ccco3)SC2)cc1O | 16.9 µM (active) | inactive | inactive | inactive | inactive |  |  | 
33 | COc1cc(Nc2cc(C)nc3ncnn23)cc(OC)c1 | inactive | inactive | inactive | inactive | inactive |  |  | 
34 | CCc1cccc2c(C(=O)COC(=O)c3nccnc3N)c[nH]c12 | inactive | inactive | inactive | inactive | inactive |  |  | 
35 | O=c1cc(CSc2ccccc2)nc(-c2ccncc2)[nH]1 | inactive | inactive | inactive | inactive | inactive |  |  | 
36 | Cc1ccc(-c2cc([C@H]3[C@@H]4C=CCC[C@@]4(C)C(=O)N3Cc3ccccc3)ccc2F)cc1 | inactive | inactive |  | inactive |  | -2.1% [at 17.1 µM, percent relative to cAMP agonist control] | -9.39% [at 30.8 µM] | 
37 | CC1(C(=O)NS(=O)(=O)c2ccc3ccccc3c2)CCN1C(=O)C1(c2ccc(Cl)cc2)CCC1 (stereo not given) | 37.9 µM (active) | inactive | inactive | inactive | inactive |  |  | 
38 | Cn1cc(C(c2ccccc2)c2ccc(Cl)s2)c2ccccc21 (stereo not given) | inactive | inactive | inactive | inactive | inactive |  |  | 
